Inconclusive results are not listed. Calls of active or inactive are those of the source. Unless noted, the call rests on the fitted dose curve; in most records, active means well fitted curve in the direction sought with a large enough effect; inconclusive means small, poorly fitted or top-dose-only effect, or another doubt; inactive means no such curve, though single readings can be large; an effect the other way counts as inactive or inconclusive.
What was measured:
[1] = biological target: Lysosomal acid glucosylceramidase (Homo sapiens) (UniProt P04062); experiment: Glucocerebrosidase-p2 (AID 348; in the data active means potency below about 10 µM; further: potency means the concentration at half of the fitted maximal effect); conditions: purified GBA, blue fluorogenic substrate, 40 min
In short: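 Compounds titrated from 0.6 nM upwards against 0.2 nM enzyme in pH 5.9 citric acid/KH2PO4, taurocholate, tween-20; blue fluorogenic substrate 80 uM, 40 min room temperature, stopped and read Ex 365/Em 440 for AC50.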

[2] = AP1 Signaling Pathway (AID 357; active means well fitted curve in either direction with a large enough effect, not every such curve was filed as active; further: on the % scale 0 is the no-effect control and ±100 the full control effect); conditions: ME-180 AP-1-bla reporter, EGF-induced, beta-lactamase ratio, 5 h; at 7.69 µM (top of the series) unless noted
In short: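 ME-180 cells with beta-lactamase reporter under AP-1 response element, stimulated with EC50 EGF; compounds tested in titration series, 5 h at 37 °C. CCF4 substrate added 2.5 h at room temperature; 460/530 nm emission ratio gave %activity and AC50.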

[3] = biological target: Cytochrome P450 1A2 (Homo sapiens) (UniProt P05177); experiment: p450-cyp1a2 (AID 410; calls by dose curve; further: potency means the concentration at half of the fitted maximal effect); conditions: recombinant CYP1A2, luciferin-ME demethylation, luminescence; series mostly up to 57 µM
In short: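 Inhibition was calculated relative to 57 uM furafylline (full inhibition). The reaction used human CYP1A2 at 20nM with Luciferin-ME at its Km, 100uM, driven by an NADPH-regenerating system for 60 min at room temperature.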

[4] = NFAT Signaling Pathway (AID 444; active means well fitted curve in either direction with a large enough effect, not every such curve was filed as active;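 further: carbachol stimulus at about its EC50 of 1 µM final; on the % scale 0 is the no-effect control and ±100 the full control effect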); conditions: Jurkat NFAT-bla M1, carbachol, beta-lactamase ratio, 5 h; at 7.69 µM (top of the series) unless noted
In short: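 Read-out: CCF4 FRET ratio (460 nm/530 nm) after 1 h RT dye loading, used for %activity and AC50 from titration series. Cells: Jurkat NFAT-β-lactamase/M1 line, treated with compound plus 1 uM carbachol for 5 h, 37 °C.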

[5] = Stat Signaling Pathway (AID 446; active means well fitted curve in either direction with a large enough effect, not every such curve was filed as active;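 further: ME-180 cervical cancer cells given 40 pM IL-6 alongside compound; SIE-controlled beta-lactamase reporter measured as 460/530 nm FRET emission ratio; on the % scale 0 is the no-effect control and ±100 the full control effect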); conditions: ME-180 SIE beta-lactamase reporter, IL-6 stimulated, 5 h; at 7.69 µM (top of the series) unless noted
In short: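 ME-180 SIE-bla cells; overnight plating; cpd + IL-6 40 pM, 5 h, 37 C; LiveBLAzer 2.5 h RT; 460/530 nm emission ratio. Normalized to 300 pM IL-6 and 125 nM JAK inhibitor controls.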

[6] = biological target: Glucocorticoid receptor (Homo sapiens) (UniProt P04150); experiment: GR-GFP Redistribution (AID 450;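 active means compounds whose dose series gives a full or clear partial fitted curve of increased nuclear translocation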; further: potency means the concentration at half of the fitted maximal effect); conditions: U2OS GR-GFP nuclear translocation, laser cytometry, 2 h
[7] = biological target: Glucocorticoid receptor (Homo sapiens) (UniProt P04150); experiment: GR-EFC Redistribution (AID 451; calls by dose curve; further: potency means the concentration at half of the fitted maximal effect); conditions: CHO-K1 GR-EFC translocation, beta-gal luminescence, 2 h
In short: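 Translocation of GR-ED fusion to nuclear EA restores b-gal, read by luminescence after 1 h room-temperature detection. Engineered CHO-K1 biosensor cells, 1,000/well, exposed 2 h at 37 C to titrations up to 46 uM final.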

[8] = biological target: Mitogen-activated protein kinase 10 (Mus musculus) (UniProt Q61831); experiment: JNK3 AlphaScreen Assay (AID 530; active means well fitted curve in either direction with a large enough effect, not every such curve was filed as active;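 further: kinase came from lysate of stimulated human HepG2 cells; signal reports phosphorylation of biotinylated GST-cJun 1-79 at Ser73 with 10 µM ATP; on the % scale 0 is the no-effect control and ±100 the full control effect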); conditions: JNK3 lysate, c-Jun phosphorylation; series mostly up to 57.1 µM
In short: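 Room-temperature AlphaScreen kinase assay; pre-activated HepG2 lysate as JNK3 source, biotin-GST-cJun(1-79) substrate, 10 uM ATP, compound 15 min preincubation.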

[9] = biological target: 3',5'-cyclic-AMP phosphodiesterase 4B (Homo sapiens) (UniProt Q07343); experiment: qHTS Assay for Inhibitors of PDE-IV (AID 607; active means well fitted activation curve with a large enough effect in the main read-out, with a control signal flat, not every such curve was filed as active; further: % of control where 0% means no effect); conditions: HEK293 ACTOne CNG channel cells, membrane potential fluorescence; series mostly up to 22.9 µM
In short: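 ACTOne HEK293 cells carry a modified cAMP-gated CNG channel and express endogenous PDE4; plated 1000 cells/well, compounds up to 22.9 uM final. Membrane-potential dye fluorescence (ex 535/em 590) was read; parental cells received 10 uM forskolin + 100 uM RO 20-1724.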

[10] = qHTS Assay for Lipid Storage Modulators (AID 1519; calls by dose curve); conditions: Drosophila S3 cells, BODIPY lipid droplet/cell ratio, laser cytometry, cells loaded with oleic acid; for activity change, negative = inhibition: at 57.5 µM (top of the series)
In short: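 Cells seeded at 5,000 per well were treated with compounds over a concentration series and loaded with oleic acid (400 uM, as added). Lipid droplet fluorescence (488 nm excitation, 500-530 nm channel) was read by laser-scanning cytometry and normalized to 20 uM Triacsin C.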

[11] = biological target: Ubiquitin carboxyl-terminal hydrolase 1 (Homo sapiens) (UniProt O94782); experiment: Inhibitors of USP1/UAF1: Pilot qHTS (AID 504865); conditions: purified USP1/UAF1, Ub-rhodamine cleavage fluorescence; series mostly up to 54.9 µM;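 further: rhodamine fluorescence freed from ubiquitin-rhodamine substrate followed over time; top concentration of the series differs between compounds; on the % scale 0 is the no-effect control and ±100 the full control effect; nearly all actives have a fitted effect of over 35% in size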
In short: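 USP1/UAF1 complex (1nM) preincubated with compound 15 min at room temperature, then Ub-Rho substrate (150nM final) added. Fluorescence read kinetically at 480/540 nm, 6 reads every 60 seconds. Buffer: 50mM HEPES pH 7.8, 0.5mM EDTA, 0.1 mg/ml BSA, 1mM TCEP, 0.01% Tween-20.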

[12] = Primary qHTS for small molecule stabilizers of the endoplasmic reticulum resident proteome: Secreted ER Calcium Modulated Protein (SERCaMP) assay (AID 1508630); conditions: SH-SY5Y GLuc-SERCaMP (Gaussia luciferase released on ER calcium loss) secretion, thapsigargin, luminescence; series mostly up to 38.4 µM; further: on the % scale 0 is the no-effect control and ±100 the full control effect
In short: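 GLuc-SERCaMP-expressing SH-SY5Y cells, pretreated 16 h with compound, are challenged with thapsigargin to empty ER calcium stores; after 4 h, coelenterazine is added directly to the medium and luminescence is imaged.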

[13] = biological target: Dual specificity protein kinase CLK4 (Homo sapiens) (UniProt Q9HAZ1); experiment: qHTS Assay for Inhibitors of CDC-like Kinase 4 (Kinase-Glo Assay) (AID 1770); conditions: recombinant Clk4, Kinase-Glo ATP depletion luminescence; series mostly up to 66.7 µM; further: nearly all actives have a fitted effect of over 65% in size; further: potency means the concentration at half of the fitted maximal effect
In short: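 Recombinant human Clk4 (25 nM) phosphorylated RS repeat peptide (100 uM) with 1 uM ATP in Tris pH 7.5/MgCl2/EGTA/DTT/Triton buffer for 4.5 h at room temperature. Residual ATP was quantified by Kinase-Glo luciferase luminescence.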

[14] = biological target: Cytochrome P450 3A4 (Homo sapiens) (UniProt P08684); experiment: qHTS Assay for Inhibitors and Substrates of Cytochrome P450 3A4 (AID 884); conditions: recombinant CYP3A4, Luciferin-PPXE luminescence; series mostly up to 57.1 µM; further: potency means the concentration at half of the fitted maximal effect; nearly all actives have a fitted effect of over 50% in size
In short: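 20 nM human CYP3A4 with 25 uM Luciferin-PPXE (at KM) in 200 mM KPO4, preincubated 10 min with compound; NADPH regeneration started a 60 min RT reaction. Luciferin detected by luminescence, normalized to 57 uM ketoconazole as full inhibition.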

[15] = biological target: Cytochrome P450 3A4 (Homo sapiens) (UniProt P08684); experiment: qHTS Assay for Activators of Cytochrome P450 3A4 (AID 885); conditions: recombinant CYP3A4, Luciferin-PPXE luminescence, 60 min; series mostly up to 57.1 µM; further: nearly all actives have a fitted effect of over 65% in size
In short: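 20nM CYP3A4 + 25uM Luciferin-PPXE (=KM), 200mM KPO4; cpd 10 min RT; NADPH regen, 60 min RT; stop w/ detection buffer, 20 min; luminescence. Normalized to 57 uM ketoconazole.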

[16] = biological target: Cytochrome P450 2C19 (Homo sapiens) (UniProt P33261); experiment: qHTS Assay for Inhibitors and Substrates of Cytochrome P450 2C19 (AID 899); conditions: recombinant CYP2C19, luciferin-H EGE luminescence; series mostly up to 57.1 µM; further: potency means the concentration at half of the fitted maximal effect; nearly all actives have a fitted effect of over 60% in size
In short: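 Reactions contain 5nM enzyme, 10uM Luciferin-H EGE (KM) and 50mM KPO4; compound preincubates 10 min at 37C, NADPH regeneration starts turnover for 60 min. Luminescence after detection reagent gives activity.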

[17] = biological target: Dual specificity protein kinase CLK4 (Homo sapiens) (UniProt Q9HAZ1); experiment: qHTS Assay for Inhibitors of CDC-like Kinase 4 (ADP-FP Assay) (AID 1795); conditions: Transcreener ADP fluorescence polarization; series mostly up to 50 µM; further: on the % scale 0 is the no-effect control and ±100 the full control effect; nearly all actives have a fitted effect of over 60% in size
In short: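 Recombinant human Clk4 (6.25 nM) phosphorylated RS repeat peptide (100 uM) with 1 uM ATP in Tris pH 7.5/MgCl2/EGTA/DTT/Triton buffer for one hour. ADP was quantified by Transcreener competitive fluorescence polarization against an ADP calibration curve.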

[18] = qHTS Assay for Identification of Small Molecule Agonists for Hypoxia Response Element Signaling Pathway (AID 914; active means well fitted activation curve with a large enough effect in the signal ratio, with a control signal flat, not every such curve was filed as active; the % refers to the signal ratio; further: potency means the concentration at half of the fitted maximal effect); conditions: ME-180 (cervical carcinoma) HRE-bla reporter, beta-lactamase ratio, CoCl2, 17 h; activation: stronger effect = higher value
In short: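 HRE-bla ME-180 cells, overnight plating in Opti-MEM with 0.5% dialyzed FBS; cpd titration + EC50 CoCl2, 17 h, 37 degrees Celsius; CCF4 2.5 h RT; 460/530 nm ratio; AC50.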

[19] = measured here: cell count channel max response
[20] = measured here: lipid channel max response

Chain of 3',5'-cyclic-AMP phosphodiesterase 4B (Homo sapiens) (Q07343 whole entry, looked up): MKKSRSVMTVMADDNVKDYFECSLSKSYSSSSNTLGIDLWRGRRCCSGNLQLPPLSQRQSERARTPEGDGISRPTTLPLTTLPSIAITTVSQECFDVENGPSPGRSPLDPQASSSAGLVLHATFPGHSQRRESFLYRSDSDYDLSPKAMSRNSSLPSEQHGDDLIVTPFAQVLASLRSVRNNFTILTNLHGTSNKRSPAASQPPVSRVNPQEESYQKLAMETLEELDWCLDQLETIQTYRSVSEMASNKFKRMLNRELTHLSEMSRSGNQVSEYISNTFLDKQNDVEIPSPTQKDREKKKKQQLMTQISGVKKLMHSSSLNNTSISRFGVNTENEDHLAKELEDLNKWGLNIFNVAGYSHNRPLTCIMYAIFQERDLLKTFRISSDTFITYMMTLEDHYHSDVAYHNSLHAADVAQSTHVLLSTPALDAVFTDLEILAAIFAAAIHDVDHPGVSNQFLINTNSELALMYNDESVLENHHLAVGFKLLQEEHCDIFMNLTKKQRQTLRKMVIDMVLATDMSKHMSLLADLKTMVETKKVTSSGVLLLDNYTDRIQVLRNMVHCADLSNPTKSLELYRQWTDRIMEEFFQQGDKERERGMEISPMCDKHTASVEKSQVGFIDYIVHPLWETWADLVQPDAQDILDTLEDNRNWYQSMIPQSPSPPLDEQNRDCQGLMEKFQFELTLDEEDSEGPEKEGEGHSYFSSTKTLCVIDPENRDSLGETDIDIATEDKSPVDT
Chain of Dual specificity protein kinase CLK4 (Homo sapiens) (Q9HAZ1 whole entry, looked up): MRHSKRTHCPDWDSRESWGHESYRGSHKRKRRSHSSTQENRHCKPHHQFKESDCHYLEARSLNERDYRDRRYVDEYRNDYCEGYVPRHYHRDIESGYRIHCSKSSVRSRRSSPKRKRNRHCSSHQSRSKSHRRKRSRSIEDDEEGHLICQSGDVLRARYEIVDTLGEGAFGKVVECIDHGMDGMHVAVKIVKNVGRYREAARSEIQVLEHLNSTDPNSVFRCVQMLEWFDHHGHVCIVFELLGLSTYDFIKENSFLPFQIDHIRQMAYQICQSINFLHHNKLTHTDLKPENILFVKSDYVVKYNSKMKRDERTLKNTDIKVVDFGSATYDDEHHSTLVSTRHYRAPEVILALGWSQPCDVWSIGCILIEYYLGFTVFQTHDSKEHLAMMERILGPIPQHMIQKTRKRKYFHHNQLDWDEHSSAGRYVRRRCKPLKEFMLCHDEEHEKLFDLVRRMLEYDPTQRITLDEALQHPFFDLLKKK
Chain of Cytochrome P450 3A4 (Homo sapiens) (P08684 whole entry, looked up): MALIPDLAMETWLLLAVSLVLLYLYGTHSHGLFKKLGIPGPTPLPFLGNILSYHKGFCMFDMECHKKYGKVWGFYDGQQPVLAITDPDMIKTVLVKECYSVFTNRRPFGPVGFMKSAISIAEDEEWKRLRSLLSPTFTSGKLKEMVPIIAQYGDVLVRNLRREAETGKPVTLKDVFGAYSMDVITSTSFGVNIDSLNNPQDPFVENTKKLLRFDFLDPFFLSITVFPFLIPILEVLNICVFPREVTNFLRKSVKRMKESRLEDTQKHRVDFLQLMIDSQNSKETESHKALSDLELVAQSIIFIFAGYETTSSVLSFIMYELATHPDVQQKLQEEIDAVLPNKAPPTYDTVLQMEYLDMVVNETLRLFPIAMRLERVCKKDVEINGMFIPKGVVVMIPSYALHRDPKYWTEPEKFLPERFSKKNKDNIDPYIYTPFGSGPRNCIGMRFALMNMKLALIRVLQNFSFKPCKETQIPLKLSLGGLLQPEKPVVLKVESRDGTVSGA
Chain of Glucocorticoid receptor (Homo sapiens) (P04150 whole entry, looked up, the tested form may be a part): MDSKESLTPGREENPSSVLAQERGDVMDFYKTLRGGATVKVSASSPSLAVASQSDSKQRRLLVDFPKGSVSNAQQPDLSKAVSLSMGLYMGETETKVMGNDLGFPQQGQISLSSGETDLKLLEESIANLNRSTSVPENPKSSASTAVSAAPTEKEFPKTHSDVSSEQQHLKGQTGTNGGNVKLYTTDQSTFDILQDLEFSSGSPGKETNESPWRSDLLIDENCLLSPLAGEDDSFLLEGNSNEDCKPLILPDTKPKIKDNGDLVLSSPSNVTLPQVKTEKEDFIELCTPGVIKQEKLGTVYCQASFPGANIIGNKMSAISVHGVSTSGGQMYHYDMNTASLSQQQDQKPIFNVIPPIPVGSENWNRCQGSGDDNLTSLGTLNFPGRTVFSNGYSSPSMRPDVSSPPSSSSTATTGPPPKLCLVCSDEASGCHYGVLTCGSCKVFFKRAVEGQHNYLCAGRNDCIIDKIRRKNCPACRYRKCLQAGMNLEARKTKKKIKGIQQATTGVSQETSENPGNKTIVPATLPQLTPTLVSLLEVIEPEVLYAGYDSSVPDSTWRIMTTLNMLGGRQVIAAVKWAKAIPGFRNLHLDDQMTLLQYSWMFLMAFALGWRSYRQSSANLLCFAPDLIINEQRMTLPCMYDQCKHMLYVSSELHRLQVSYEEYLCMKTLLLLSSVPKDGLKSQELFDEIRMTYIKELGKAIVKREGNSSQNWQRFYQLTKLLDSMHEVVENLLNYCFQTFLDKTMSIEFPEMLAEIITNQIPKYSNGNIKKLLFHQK
Chain of Ubiquitin carboxyl-terminal hydrolase 1 (Homo sapiens) (O94782 whole entry, looked up): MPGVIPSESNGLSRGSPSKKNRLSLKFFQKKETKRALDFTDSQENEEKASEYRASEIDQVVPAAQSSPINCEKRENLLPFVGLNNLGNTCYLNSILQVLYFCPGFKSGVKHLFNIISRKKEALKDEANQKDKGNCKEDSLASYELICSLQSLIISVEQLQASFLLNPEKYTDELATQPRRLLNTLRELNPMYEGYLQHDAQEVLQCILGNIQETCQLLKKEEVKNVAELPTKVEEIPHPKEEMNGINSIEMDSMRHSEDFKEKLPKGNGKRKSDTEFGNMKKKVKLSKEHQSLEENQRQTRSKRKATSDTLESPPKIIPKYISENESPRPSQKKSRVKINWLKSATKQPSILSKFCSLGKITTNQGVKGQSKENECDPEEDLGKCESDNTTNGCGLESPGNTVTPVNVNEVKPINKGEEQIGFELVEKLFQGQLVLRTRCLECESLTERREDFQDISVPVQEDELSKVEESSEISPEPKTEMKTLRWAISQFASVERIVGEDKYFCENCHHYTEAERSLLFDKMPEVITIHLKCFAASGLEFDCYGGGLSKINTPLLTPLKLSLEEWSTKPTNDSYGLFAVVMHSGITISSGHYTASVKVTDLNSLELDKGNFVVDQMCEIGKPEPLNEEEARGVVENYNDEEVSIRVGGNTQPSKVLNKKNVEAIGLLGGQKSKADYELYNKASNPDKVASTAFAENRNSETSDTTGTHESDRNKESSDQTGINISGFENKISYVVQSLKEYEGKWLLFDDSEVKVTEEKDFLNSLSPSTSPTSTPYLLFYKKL
Chain of Cytochrome P450 1A2 (Homo sapiens) (P05177 whole entry, looked up): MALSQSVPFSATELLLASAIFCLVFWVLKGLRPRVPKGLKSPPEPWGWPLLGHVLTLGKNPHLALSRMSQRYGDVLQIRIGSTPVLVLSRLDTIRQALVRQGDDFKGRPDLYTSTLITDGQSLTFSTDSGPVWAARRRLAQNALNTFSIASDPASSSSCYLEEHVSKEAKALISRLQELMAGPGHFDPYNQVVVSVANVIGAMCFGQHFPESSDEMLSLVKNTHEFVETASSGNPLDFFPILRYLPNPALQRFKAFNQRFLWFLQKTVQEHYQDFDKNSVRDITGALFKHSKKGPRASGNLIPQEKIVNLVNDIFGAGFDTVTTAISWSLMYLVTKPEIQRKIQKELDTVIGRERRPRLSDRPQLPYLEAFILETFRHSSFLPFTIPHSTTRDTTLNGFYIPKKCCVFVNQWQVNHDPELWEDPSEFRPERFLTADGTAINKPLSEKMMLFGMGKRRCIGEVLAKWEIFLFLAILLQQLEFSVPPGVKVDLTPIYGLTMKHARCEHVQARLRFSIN
Chain of Lysosomal acid glucosylceramidase (Homo sapiens) (P04062 whole entry, looked up): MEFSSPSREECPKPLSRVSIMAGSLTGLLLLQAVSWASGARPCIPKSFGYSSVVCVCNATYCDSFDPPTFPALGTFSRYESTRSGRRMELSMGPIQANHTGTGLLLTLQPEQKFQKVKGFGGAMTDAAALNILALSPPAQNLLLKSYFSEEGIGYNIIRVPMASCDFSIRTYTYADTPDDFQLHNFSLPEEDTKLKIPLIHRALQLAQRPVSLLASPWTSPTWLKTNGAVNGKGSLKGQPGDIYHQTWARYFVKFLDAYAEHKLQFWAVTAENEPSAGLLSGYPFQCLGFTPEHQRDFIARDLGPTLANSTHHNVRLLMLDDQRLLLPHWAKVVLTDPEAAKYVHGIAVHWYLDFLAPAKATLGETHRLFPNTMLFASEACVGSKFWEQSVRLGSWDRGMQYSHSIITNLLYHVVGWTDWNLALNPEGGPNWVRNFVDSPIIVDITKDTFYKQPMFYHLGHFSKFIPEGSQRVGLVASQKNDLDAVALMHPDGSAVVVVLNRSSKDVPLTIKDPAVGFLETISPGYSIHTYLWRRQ
Chain of Cytochrome P450 2C19 (Homo sapiens) (P33261 whole entry, looked up): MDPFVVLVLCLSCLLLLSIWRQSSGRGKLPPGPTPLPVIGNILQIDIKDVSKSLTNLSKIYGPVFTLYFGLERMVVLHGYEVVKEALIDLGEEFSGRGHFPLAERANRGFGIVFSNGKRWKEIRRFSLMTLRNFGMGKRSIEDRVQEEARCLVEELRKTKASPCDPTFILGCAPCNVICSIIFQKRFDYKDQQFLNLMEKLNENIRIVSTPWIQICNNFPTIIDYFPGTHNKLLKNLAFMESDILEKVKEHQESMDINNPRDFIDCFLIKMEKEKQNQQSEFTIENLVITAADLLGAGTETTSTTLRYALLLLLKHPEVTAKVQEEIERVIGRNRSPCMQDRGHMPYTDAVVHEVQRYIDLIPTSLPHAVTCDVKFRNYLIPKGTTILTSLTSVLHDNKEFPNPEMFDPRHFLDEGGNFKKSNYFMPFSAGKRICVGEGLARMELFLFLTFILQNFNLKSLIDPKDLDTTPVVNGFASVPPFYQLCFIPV

Cc1nc2cnc(Nc3ccccc3)nc2n(C2CC2)c1=O
-13.6%: max response [10, 19]
-28.8%: max response [10, 20]
active: Potency [3] 1 µM
inactive: Potency [1] > 11.4 µM | activity change, negative = inhibition [2] -25.6% | activity change, negative = inhibition [4] 1.3% | activity, negative = inhibition [5] -10.8% | Potency [6] > 9.22 µM | Potency [7] > 46 µM | outcome [8] | Potency [9] | activity change, negative = inhibition [10] -15.4% | Potency [11] | Potency [12]

COc1ccc(-n2c(=O)cnc3cnc(N4CCOCC4)nc32)cc1
active: Potency [13] 28.2 µM
inactive: Potency [1] > 11.4 µM | activity change, negative = inhibition [2] 4.95% | activity change, negative = inhibition [4] 1.82% | activity, negative = inhibition [5] -10.3% | Potency [6] > 9.22 µM | Potency [7] > 46 µM | outcome [8] | Potency [9] | activity change, negative = inhibition [10] 6.91% | Potency [11] | Potency [12]
0.0679%: max response [10, 19]
8.45%: max response [10, 20]

COCCNc1cc(-c2ccccc2C)ncn1
inactive: Potency [1] > 11.4 µM | activity change, negative = inhibition [2] 5.04% | activity change, negative = inhibition [4] 5.56% | activity, negative = inhibition [5] 13.1% | Potency [6] > 46 µM | Potency [7] > 46 µM | outcome [8] | Potency [9] | activity change, negative = inhibition [10] 6.88% | Potency [12]
active: Potency [3] 15.8 µM | Potency [13] 12.6 µM
3.79%: max response [10, 19]
8.94%: max response [10, 20]

COc1ccc2[nH]cc(CCNc3ncncc3-c3c(C)noc3C)c2c1
inactive: Potency [1] > 11.4 µM | activity change, negative = inhibition [2] -11.4% | activity change, negative = inhibition [4] -0.0502% | activity, negative = inhibition [5] -10.2% | Potency [6] > 46 µM | Potency [7] > 46 µM | outcome [8] | Potency [9] | Potency [15] | activity change, negative = inhibition [10] 7.61% | Potency [17] | Potency [11] | Potency [12]
active: Potency [3] 12.6 µM | Potency [14] 0.794 µM | Potency [16] 3.16 µM
18.3%: max response [10, 20]
11.1%: max response [10, 19]

Cn1c(=O)c(-c2ccccc2)nc2cncnc21
16.6%: max response [10, 20]
active: Potency [3] 0.631 µM
inactive: Potency [1] > 11.4 µM | activity change, negative = inhibition [2] -7.79% | activity change, negative = inhibition [4] -9.84% | activity, negative = inhibition [5] -4.68% | Potency [7] > 46 µM | outcome [8] | Potency [9] | Potency [15] | activity change, negative = inhibition [10] 6.1% | Potency [13] | Potency [17] | Potency [11] | Potency [12]
8.5%: max response [10, 19]

CCNc1ncc2nc(-c3cc(F)cc(F)c3)c(=O)n(C)c2n1
-3.55%: max response [10, 20]
inactive: Potency [1] > 11.4 µM | Potency [6] > 9.22 µM | Potency [7] > 46 µM | outcome [8] | activity change, negative = inhibition [10] -1.81% | Potency [13] | Potency [11] | Potency [12]
active: Potency [3] 2 µM | Potency [18] 3.16 µM
-4.13%: max response [10, 19]

Source: PubChem BioAssay (NCATS)
